Screening data deposited in PubChem by National Center for Advancing Translational Sciences (NCATS).
In the library only some 9.3% were active in any assay of this set; here they are far more common.
FLuc modulator: inhibits or activates purified firefly luciferase, miR-21 counter-screen; actives 6.9% (n = 360,000); purified FLuc, Km substrates, luminescence inhibition; Potency, µM (top dose mostly 57.5 µM), hits mostly inhibitors; AID 588342; P08659; further: nearly all actives have a fitted effect of over 55% in size
Target sequence (P08659 whole entry, looked up): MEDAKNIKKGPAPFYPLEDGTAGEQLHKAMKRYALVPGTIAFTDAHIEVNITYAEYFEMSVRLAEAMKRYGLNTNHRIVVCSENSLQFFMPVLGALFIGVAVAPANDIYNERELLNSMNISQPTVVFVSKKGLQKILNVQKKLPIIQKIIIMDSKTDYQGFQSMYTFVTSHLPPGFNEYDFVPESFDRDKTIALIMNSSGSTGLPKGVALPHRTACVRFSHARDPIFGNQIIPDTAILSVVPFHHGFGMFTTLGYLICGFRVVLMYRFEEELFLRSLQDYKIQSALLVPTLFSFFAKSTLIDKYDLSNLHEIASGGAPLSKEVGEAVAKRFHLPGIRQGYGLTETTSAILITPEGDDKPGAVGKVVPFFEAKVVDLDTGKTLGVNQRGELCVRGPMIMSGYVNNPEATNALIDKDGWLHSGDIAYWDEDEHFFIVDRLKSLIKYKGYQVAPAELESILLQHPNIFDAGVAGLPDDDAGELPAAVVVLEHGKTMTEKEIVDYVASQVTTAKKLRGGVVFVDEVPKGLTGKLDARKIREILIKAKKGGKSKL
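Biochemical qHTS of compounds, final roughly 60 µM downward over six points, against 10 nM purified firefly luciferase using Km concentrations of substrates (10 uM D-luciferin, 10 uM ATP) in Tris acetate pH 7.5 buffer; luminescence output.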
Rab9 prom act: Rab9 promoter activation; AID 485297; Potency, µM (series often up to 9.22 µM), usual class: activators; actives 2.8% (n = 320,000); Huh7 Rab9 promoter-luciferase reporter, luminescence, 24 h; further: nearly all actives have a fitted effect of over 60% in size
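Measured in stably transfected Huh7 cells bearing a Rab9 promoter–luciferase construct: 24 h compound treatment at 37 °C, followed by luminescence detection.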
ELG1 genotox: inducers of genotoxicity in HEK293T ELG1-luciferase cells. HEK293T ELG1-luciferase reporter, luminescence, 16 h. Potency, µM (series often up to 46 µM), hits mostly activators. actives 1.3% (n = 330,000). AID 504466; further: nearly all actives have a fitted effect of over 60% in size
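Screening used a luciferase reporter fused to human ELG1 in HEK293T cells. Luminescence was read on a CCD plate imager after 16 hr exposure and 30 min ONE-Glo incubation.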
NPC1 prom act: activators of NPC1 promoter. Huh7 NPC1 promoter luciferase reporter, 24 h. Potency, µM (titrated, usually from 9.22 µM), hits mostly activators. actives 2.4% (n = 320,000). AID 485313; further: nearly all actives have a fitted effect of over 60% in size
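Stable NPC1-promoter luciferase Huh7 line; cpd (DMSO) 24 h, 37 °C, 5% CO2; Amplite luciferase reagent 10 min RT; luminescence readout. qHTS format.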
SMN2 splice up: SMN2 splice variant enhancement | HEK293 SMN2-luciferase splicing reporter, luminescence, 30-36 h | Potency, µM (top dose mostly 46.1 µM), most hits filed as activators | actives 2.8% (n = 210,000) | AID 1458; further: nearly all actives have a fitted effect of over 55% in size
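HEK293 cells carry an SMN2 minigene-luciferase reporter in which exon 7 inclusion puts luciferase in frame. Cells were seeded at 2000 cells/well, attached for 10-12 hours, then exposed to compounds for 30-36 hours at 37C before ONE-Glo luminescence.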
ELG1 repair inh: inhibitors of ELG1-dependent DNA repair in HEK293T cells; HEK293T ELG1-luciferase reporter, luminescence, 16 h; DNA damage induced by 5-fluorouridine; Potency, µM (top dose mostly 46.1 µM), hits mostly inhibitors; actives 2.3% (n = 330,000); AID 504467; further: nearly all actives have a fitted effect of over 55% in size
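Cells (2,000 per well) received 5-fluorouridine plus test compound or DMSO and were incubated 16 hr at 37 °C, 5% CO2. Luciferase activity was read by luminescence 30 min after ONE-Glo addition; signal suppression marked inhibition of damage-induced ELG1 function.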
A number is an active result; [ ] = dose if it differs, or a comment. The call rests on the fitted dose curve; in most records, active means well fitted curve in the direction sought with a large enough effect; inconclusive means small, poorly fitted or top-dose-only effect, or another doubt; inactive means no such curve, though single readings can be large; an effect the other way counts as inactive or inconclusive.

What do the screens show for `COc1ccc2c(=O)c(OC)c(-c3ccccc3)oc2c1`?
SMN2 splice up: inactive

What do the screens show for `CCOc1ccc(-c2cc(C(=O)NCCCn3ccnc3)c3ccccc3n2)cc1`?
FLuc modulator: 6µM; Rab9 prom act: inactive; ELG1 genotox: inactive; NPC1 prom act: inactive; SMN2 splice up: inactive; ELG1 repair inh: inactive

What do the screens show for `COc1ccc(NC(=O)COc2ccccc2)c(OC)c1`?
FLuc modulator: 19µM; Rab9 prom act: inconclusive; ELG1 genotox: 18µM; NPC1 prom act: inconclusive; SMN2 splice up: inactive; ELG1 repair inh: inconclusive

What do the screens show for `C/C=C\C=C\C(=O)N1CC2(CC(c3cccc(NC(=O)COc4ccc(Cl)cc4)c3)=NO2)C[C@H]1C(N)=O` (stereo partly specified)?
FLuc modulator: 9.5µM; Rab9 prom act: inactive; ELG1 genotox: inactive; NPC1 prom act: inactive; ELG1 repair inh: inconclusive

How did N#C/C(=C\c1ccc2c(c1)OCCO2)C(=O)Nc1nccs1 do in these assays?
FLuc modulator: 0.6µM; Rab9 prom act: inactive; ELG1 genotox: inactive; NPC1 prom act: inactive; ELG1 repair inh: inconclusive

How did S=C(NCCc1ccccc1)NCCc1ccccc1 do in these assays?
FLuc modulator: 15.1µM; Rab9 prom act: 4.47µM; ELG1 genotox: inconclusive; NPC1 prom act: 4.47µM; SMN2 splice up: 12.6µM; ELG1 repair inh: inconclusive

How did c1cncc(-c2noc(-c3cccc4ccccc34)n2)c1 do in these assays?
FLuc modulator: 7.6µM; Rab9 prom act: inconclusive; ELG1 genotox: 8.2µM; NPC1 prom act: inactive; SMN2 splice up: inactive; ELG1 repair inh: inconclusive

What do the screens show for `CCCCNC(=O)c1cnc2sc(N3CCCCCC3)nn2c1=O`?
FLuc modulator: inactive

What do the screens show for `CN=Cc1nc(-c2ccccc2)oc1O`?
FLuc modulator: 17µM; Rab9 prom act: 2.5µM; ELG1 genotox: inconclusive; NPC1 prom act: 3.5µM; SMN2 splice up: 11µM; ELG1 repair inh: inconclusive

Results for COc1ccc(S(=O)(=O)Nc2ccccc2OC)cc1NC(=O)c1cc2ccccc2oc1=O ?
FLuc modulator: 12µM; Rab9 prom act: 3.98µM; ELG1 genotox: inconclusive; NPC1 prom act: 3.98µM; ELG1 repair inh: inconclusive

Results for CN(C)c1ccc(N=Nc2ccccc2Br)cc1 ?
FLuc modulator: 0.19µM; Rab9 prom act: 6.3µM; ELG1 genotox: inconclusive; NPC1 prom act: 3.5µM; ELG1 repair inh: inconclusive

Results for Cc1sc2ncnc(N3CCC(C(=O)N(C)CC(=O)Nc4ccccc4Cl)CC3)c2c1C ?
FLuc modulator: inactive; Rab9 prom act: inactive; ELG1 genotox: inactive; NPC1 prom act: inactive; ELG1 repair inh: 7.3µM

Results for COc1ccc(/C=N/Nc2nc(Nc3ccccc3)nc(N3CCCC3)n2)cc1[N+](=O)[O-] ?
FLuc modulator: inactive; Rab9 prom act: inactive; ELG1 genotox: inconclusive; NPC1 prom act: inactive; SMN2 splice up: inactive; ELG1 repair inh: inconclusive

How did CC(C)c1ccc2c(c1)CC[C@H]1[C@@](C)(CN)CCC[C@@]21C do in these assays?
SMN2 splice up: inactive[9.22 µM]

How did CCOc1ccc(S(=O)(=O)N2CCN(Cc3ccc4c(c3)OCO4)CC2)cc1C do in these assays?
FLuc modulator: inactive; Rab9 prom act: inactive; ELG1 genotox: inactive; NPC1 prom act: inactive; ELG1 repair inh: inactive

How did O=C(N/N=C/c1ccnc2ccccc12)c1ccccc1O do in these assays?
FLuc modulator: 11µM; Rab9 prom act: inactive; ELG1 genotox: inactive; NPC1 prom act: inactive; ELG1 repair inh: inconclusive

What do the screens show for `O=C1OC(c2cccs2)=N/C1=C/c1ccc(-c2cccc(C(=O)O)c2)o1`?
FLuc modulator: 24µM; Rab9 prom act: inactive; ELG1 genotox: inconclusive; NPC1 prom act: inactive; SMN2 splice up: inactive; ELG1 repair inh: inconclusive

How did Cc1ccc(NC(=O)C2CCN(C(=O)c3ccc(F)cc3)CC2)nc1 do in these assays?
FLuc modulator: inactive; Rab9 prom act: inactive; ELG1 genotox: inactive; NPC1 prom act: inactive; ELG1 repair inh: inactive

Results for O=C(O)Cn1cc(/C=C2/SC(=O)N(CC(=O)N3CCCCCC3)C2=O)c2ccccc21 ?
FLuc modulator: inconclusive; Rab9 prom act: inactive; ELG1 genotox: inactive; NPC1 prom act: inactive; ELG1 repair inh: inactive

What do the screens show for `COc1cccc(-c2cc(C(F)(F)F)n3ncc(C(=O)NCC4CCCO4)c3n2)c1` (stereo unspecified)?
FLuc modulator: inactive; Rab9 prom act: inactive; ELG1 genotox: inactive; NPC1 prom act: inactive; SMN2 splice up: inactive; ELG1 repair inh: 6.5µM

Results for CCN(CC)CCN(Cc1cc2cc3c(cc2[nH]c1=O)OCCO3)C(=S)NCCCOC ?
FLuc modulator: inactive; Rab9 prom act: inactive; ELG1 genotox: inactive; NPC1 prom act: inactive; ELG1 repair inh: inactive

Results for CCN1CC(CNCc2cn(-c3ccc(OC)cc3)nc2-c2ccccc2Cl)CC1=O (stereo unspecified) ?
FLuc modulator: inconclusive; Rab9 prom act: inactive; ELG1 genotox: inactive; NPC1 prom act: inactive; ELG1 repair inh: inactive

Results for COc1ccc(-c2cc(C(=O)N(C)Cc3cccc(OC)c3OC)c3ccccc3n2)cc1OC ?
FLuc modulator: inactive; Rab9 prom act: inactive; ELG1 genotox: inactive; NPC1 prom act: inactive; ELG1 repair inh: 13µM

What do the screens show for `Cc1cccc(C(=O)NNC(=O)C23CC4CC(CC(C4)C2)C3)c1O`?
FLuc modulator: 15µM; Rab9 prom act: inactive; ELG1 genotox: inactive; NPC1 prom act: inactive; ELG1 repair inh: inactive

How did COc1ccc(-c2csc3nc(C)nc(N4CCN(C(C)=O)CC4)c23)cc1OC do in these assays?
FLuc modulator: inactive; Rab9 prom act: inactive; ELG1 genotox: inactive; NPC1 prom act: inactive; SMN2 splice up: inactive; ELG1 repair inh: inactive

What do the screens show for `CC(C)n1c(SC2C(=O)CC(C)(C)CC2=O)nc2c1c(=O)n(C)c(=O)n2C`?
FLuc modulator: inactive; Rab9 prom act: inactive; ELG1 genotox: inactive; NPC1 prom act: inactive; SMN2 splice up: 11.2µM; ELG1 repair inh: inactive

What do the screens show for `CC(C)CC(=O)NC1CC(=O)N(c2ccc3c(c2)OCCO3)C1` (stereo unspecified)?
FLuc modulator: inactive

How did COc1ccc(S(=O)(=O)NCCc2csc(-c3ccc(F)cc3)n2)cc1 do in these assays?
FLuc modulator: inactive

Results for COc1ccccc1/C=C/C=N/NC(=O)c1ccc2nc[nH]c2c1 ?
FLuc modulator: 16.9µM; Rab9 prom act: inactive; ELG1 genotox: inactive; NPC1 prom act: inactive; SMN2 splice up: inactive; ELG1 repair inh: inactive

What do the screens show for `Cc1cc(C(=O)Nc2cccc([N+](=O)[O-])c2C)cs1`?
FLuc modulator: inactive; Rab9 prom act: inactive; ELG1 genotox: inactive; NPC1 prom act: inactive; ELG1 repair inh: inconclusive

Results for O=C(Nc1cccnc1)c1ccccc1-c1ccccc1 ?
FLuc modulator: inactive; Rab9 prom act: inactive; ELG1 genotox: inactive; NPC1 prom act: inactive; SMN2 splice up: inactive; ELG1 repair inh: inactive

Results for Cc1cccc(CC(C)NC(=O)c2cc(COc3ccc(C)c(C)c3)on2)n1 (stereo unspecified) ?
FLuc modulator: 21.3µM; Rab9 prom act: inconclusive; ELG1 genotox: inactive; NPC1 prom act: inconclusive; ELG1 repair inh: inconclusive

What do the screens show for `CCC(C(=O)NCCc1cc(OC)ccc1OC)n1nc(C)c2c(C)n(-c3ccccc3)nc2c1=O` (stereo unspecified)?
FLuc modulator: inactive
